Screening results from PubChem.
PAFAH2 FP inh: PAFAH2 enzyme inhibitors, primary screen, biochemical, fluorescence polarization, human | Platelet-activating factor acetylhydrolase 2, cytoplasmic (Homo sapiens), Q99487 | recombinant PAFAH2, FP-rhodamine activity probe | inhibition, % at 3.39 µM | 340,000 tested, 0.99% active | AID 492956, 2010;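 active = inhibition above the mean over all tested compounds plus 3 SD, cut at about 30% in these data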;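 also: inhibitors block probe labeling of enzyme so polarization drops; 0% = enzyme with DMSO and 100% = wells lacking PAFAH2 protein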
ZTA counter: counter-screen for EBNA-1 inhibitors: inhibitors of Epstein-Barr virus ZTA. P03206. ZTA-DNA binding, fluorescence polarization. inhibition, % at 11 µM. 320,000 tested, 0.15% active. AID 2234; in the data active = inhibition above about 33%
rCAG RNA binder: binders of r(CAG) RNA repeats, primary screen, biochemical, fluorescence; r(CAG) RNA repeat, TO-PRO-1 dye displacement fluorescence; inhibition, % at 3 µM; 370,000 tested, 1.3% active; AID 651821, 2012;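 active = inhibition above the plate cutoff, the mean of all test compounds on that plate plus 3 SD, cut at about 35% in these data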;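 also: 0% = DMSO alone and 100% = 100 µM mitoxantrone as full dye displacement; higher means more dye released from RNA so lower well fluorescence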
PAFAH1B3 FP inh: PAFAH1B3 enzyme inhibitors, primary screen, biochemical, fluorescence polarization, human. AID 492972, 2010. recombinant PAFAH1B3, FP-rhodamine probe. 340,000 tested, 0.28% active. inhibition, % at 3.39 µM. Platelet-activating factor acetylhydrolase IB subunit alpha1 (Homo sapiens), Q15102;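 active = inhibition above the screen-wide average of all tested compounds plus 3 SD, cut at about 25% in these data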;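 also: 0% = enzyme with DMSO only and 100% = wells lacking PAFAH1B3 protein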
Target sequence (Q15102 whole entry, looked up): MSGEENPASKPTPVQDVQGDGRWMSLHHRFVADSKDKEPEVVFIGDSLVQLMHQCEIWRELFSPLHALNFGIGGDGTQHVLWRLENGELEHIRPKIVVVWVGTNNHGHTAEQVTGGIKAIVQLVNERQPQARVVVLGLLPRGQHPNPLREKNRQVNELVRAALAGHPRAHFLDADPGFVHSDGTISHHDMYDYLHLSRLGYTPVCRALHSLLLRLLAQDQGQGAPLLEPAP
PAFAH1B2 inh: PAFAH1B2 enzyme inhibitors, primary screen, biochemical, fluorescence polarization, human. inhibition, % at 3.39 µM. Platelet-activating factor acetylhydrolase IB subunit alpha2 (Homo sapiens), P68402. recombinant PAFAH1B2, FP-rhodamine activity probe. 340,000 tested, 1.2% active;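 active = inhibition above the mean of all tested compounds plus 3 SD, cut at about 24% in these data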;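 also: 0% = enzyme with DMSO and 100% = wells lacking PAFAH1B2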
Target sequence (P68402 whole entry, looked up): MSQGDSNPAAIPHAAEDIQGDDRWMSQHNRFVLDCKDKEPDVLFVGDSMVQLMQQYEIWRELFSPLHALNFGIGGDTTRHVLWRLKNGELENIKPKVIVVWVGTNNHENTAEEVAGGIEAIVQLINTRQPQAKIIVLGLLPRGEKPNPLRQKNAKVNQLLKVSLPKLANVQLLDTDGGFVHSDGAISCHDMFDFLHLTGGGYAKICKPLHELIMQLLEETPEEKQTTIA
EBNA-1 inh: EBNA-1 DNA-binding inhibitors, primary screen, biochemical, fluorescence polarization | AID 1950, 2009 | inhibition, % at 14.8 µM | 300,000 tested, 0.34% active; in the data active = inhibition above about 28%
PAFAH2 FP conf: PAFAH2 enzyme inhibitors, confirmation, biochemical, fluorescence polarization, human; inhibition, % at 3.39 µM; recombinant PAFAH2, FP-rhodamine activity probe; 2,300 tested, 65% active; shares compounds with PAFAH2 FP inh;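 active = mean inhibition over three repeats above a set limit taken from the earlier primary screen, cut at about 30% in these data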;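 also: inhibitor blocks binding of rhodamine activity probe so polarization falls; 0% = enzyme with DMSO and 100% = wells lacking PAFAH2 protein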
* hit, by the source's call. Compounds with a hit are over-represented: about 2.9% of the library has one in this group of screens.

Results for COc1cc(S(=O)(=O)N2CCCN(C)CC2)ccc1NC(C)=O ?
PAFAH2 FP inh: 11; ZTA counter: 17; rCAG RNA binder: 3; PAFAH1B3 FP inh: 2; PAFAH1B2 inh: 9; EBNA-1 inh: -4

What do the screens show for `N=C1S/C(=C\c2ccc(-c3cccc(Cl)c3)o2)C(=O)N1c1nccs1`?
PAFAH2 FP inh: 45*; ZTA counter: 2; rCAG RNA binder: 15; PAFAH1B3 FP inh: 11; PAFAH1B2 inh: 8; EBNA-1 inh: -12; PAFAH2 FP conf: 23

Results for O=C(COC(=O)c1ccc(Br)cc1)NCCC1=CCCCC1 ?
PAFAH2 FP inh: 31*; ZTA counter: 14; rCAG RNA binder: -4; PAFAH1B3 FP inh: 8; PAFAH1B2 inh: 3; EBNA-1 inh: 12; PAFAH2 FP conf: 32*

Results for Cc1ccc(C)c(NC(=O)c2cc(-c3ccc(Cl)cc3)nc3ccccc23)c1 ?
rCAG RNA binder: 4

How did CCCCn1c(N)c(N(CCOC)C(=O)c2cccc(N3C(=O)c4ccccc4C3=O)c2)c(=O)[nH]c1=O do in these assays?
PAFAH2 FP inh: 45*; ZTA counter: 2; rCAG RNA binder: -4; PAFAH1B3 FP inh: 3; PAFAH1B2 inh: -3; EBNA-1 inh: 10; PAFAH2 FP conf: -2

Results for Cc1cc(NC(=O)CSc2nc3sc4c(c3c(=O)n2C)CCCC4)no1 ?
PAFAH2 FP inh: -5; ZTA counter: 13; rCAG RNA binder: 0; PAFAH1B3 FP inh: 3; PAFAH1B2 inh: -1; EBNA-1 inh: 6

What do the screens show for `COc1ccc(CCC(=O)Nc2ccc3c(c2)OCO3)cc1`?
PAFAH2 FP inh: 6; ZTA counter: -13; rCAG RNA binder: 4; PAFAH1B3 FP inh: 3; PAFAH1B2 inh: -6; EBNA-1 inh: -10

What do the screens show for `Cn1cc(C=C2C(=O)OC3(CCCCC3)OC2=O)c2ccccc21`?
PAFAH2 FP inh: 46*; ZTA counter: -4; rCAG RNA binder: -2; PAFAH1B3 FP inh: 7; PAFAH1B2 inh: 16; EBNA-1 inh: 0; PAFAH2 FP conf: 46*

How did CC1CN(C(=O)/C=C/c2ccc(SC(F)F)cc2)CC(C)O1 (stereo not drawn) do in these assays?
PAFAH2 FP inh: -2; ZTA counter: 12; rCAG RNA binder: -6; PAFAH1B3 FP inh: 3; PAFAH1B2 inh: 0; EBNA-1 inh: 19

What do the screens show for `CCC(=O)Nc1cc(C(=O)OCC(=O)c2ccccc2Cl)ccc1C`?
PAFAH2 FP inh: 42*; ZTA counter: 6; rCAG RNA binder: -1; PAFAH1B3 FP inh: 5; PAFAH1B2 inh: 10; EBNA-1 inh: -3; PAFAH2 FP conf: 32*

What do the screens show for `O=C(O)CCCN1C(=O)C2C3CC(C2C1=O)C1C(c2ccccc2)c2sc(=O)n(-c4ccccc4)c2SC31` (stereo not drawn)?
PAFAH2 FP inh: 13; ZTA counter: -10; rCAG RNA binder: 14; PAFAH1B3 FP inh: -1; PAFAH1B2 inh: 5; EBNA-1 inh: -14

Results for O=C(CS(=O)(=O)Cc1ccccc1)Nc1ccccn1 ?
PAFAH2 FP inh: 36*; ZTA counter: -10; rCAG RNA binder: 3; PAFAH1B3 FP inh: 7; PAFAH1B2 inh: -2; EBNA-1 inh: -3; PAFAH2 FP conf: 28

Results for Cc1ccccc1CN1CCCCC(NC(=O)c2ccc(Br)cc2)C1=O (stereo not drawn) ?
rCAG RNA binder: 1

How did CCN(C(=O)COC(=O)c1cc(-c2ccc(C)o2)nc2ccccc12)C1CCS(=O)(=O)C1 (stereo not drawn) do in these assays?
PAFAH2 FP inh: 45*; ZTA counter: 6; rCAG RNA binder: 6; PAFAH1B3 FP inh: -3; PAFAH1B2 inh: -2; EBNA-1 inh: 1; PAFAH2 FP conf: 0

Results for COc1cccc(/C=C/C(=O)OCC(=O)NCC2CCCCC2)c1OC ?
PAFAH2 FP inh: 80*; ZTA counter: -2; rCAG RNA binder: 0; PAFAH1B3 FP inh: 4; PAFAH1B2 inh: 0; PAFAH2 FP conf: 79*

What do the screens show for `CC[C@H](CCCc1ccc(F)cc1)CN(Cc1ccc(OC)cc1)S(=O)(=O)c1ccc(C)cc1`?
rCAG RNA binder: 4

How did CCOC(=O)[C@]12CCCC3=C1N(CCC3)C(=O)[C@@H](CC(=O)NCCc1ccccc1OC)C2 do in these assays?
rCAG RNA binder: -1

Results for CN(C)c1ccc(Cn2c(=O)n(Cc3ccc(C(=O)NCC4COC4)cc3)c(=O)c3ccccc32)cc1 ?
rCAG RNA binder: 11
